Several values for one entry are separate records, joined by “and”; a condition that tells them apart may be missing. Identical values can stand only once. Inconclusive results are not listed. Activity calls are given as the source filed them. Calls follow the shape of the dose curve; as a rule, active = well fitted inhibition curve with a large enough effect; inconclusive = small, poorly fitted or top-dose-only effect; inactive = flat fitted curve, though single readings scatter.
What follows are compounds tested on KB-3-1 (assay: Cytotoxic Profiling of Annotated Libraries Using Quantitative High-Throughput Screening (AID 1296008; also: nearly all actives have a fitted effect of over 60% in size)). Conditions: Five cell lines viability, CellTiter-Glo ATP luminescence, 48-72 h; max response: active compounds read low.
Summary of the method: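 Cells exposed to compounds for 48 or 72 hr at 37 degrees Celsius. Viability read as ATP-coupled luminescence with CellTiter-Glo after 10 min at room temperature.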
In the case of `Cc1cccc(C)c1NC(=O)C1CCCCN1C` (configuration not stated), the max response is reported as -1.09% (inactive).
For `O=C1/C(=C\c2cccs2)CCC/C1=C\c1cccs1`, the max response was 8.4% (inactive).
For `CO[C@H]1C[C@H](O[C@H]2[C@H](C)[C@@H](O[C@@H]3O[C@H](C)C[C@H](N(C)C)[C@H]3O)[C@@H](C)C[C@]3(CO3)C(=O)[C@H](C)[C@@H](O)[C@@H](C)[C@@H](C)OC(=O)[C@@H]2C)O[C@@H](C)[C@@H]1O`, the max response was 3.86% (inactive).
`O=C1c2c(O)cccc2[C@H]([C@@H]2O[C@H](CO)[C@@H](O)[C@H](O)[C@H]2O)c2cc(CO)cc(O)c21` was tested, and the max response was 8.29% (inactive).
For `Cc1cc(C)c(NC(=O)C[C@H](CC(=O)O)c2cccc3ccccc23)c(C(=O)N2CCC3(CCCC3)CC2)c1`, the max response was -2.39% (inactive).
For `CCOc1ccc(NC(=S)Nc2ccc(OCC)cc2)cc1`, the max response was 43.1% (inactive).
For `OCCCNc1ccccc1`, the max response was 2.06% (inactive).
For `COc1ccccc1N1CCN(CCCC(=O)c2ccc(F)cc2)CC1`, the max response was -4.67% (inactive).
For `CN1CCC(OC(=O)C(Oc2ccc(Cl)cc2)Oc2ccc(Cl)cc2)CC1`, the max response was -2.63% (inactive).
For `CC1C(=O)CC2C3(C)CCC2(C(C)C(=O)O)C(=O)C13` (configuration not stated), the max response was 5.4% (inactive).
`C[C@@H]1NC(=O)[C@@H](N)CNC(=O)[C@H](C2CCNC(N)=N2)NC(=O)/C(=C/NC(N)=O)NC(=O)[C@H](CNC(=O)C[C@@H](N)CCCN)NC1=O` (some centres not stated) was tested, and the max response was -2.35% (inactive) and -9.97% (inactive).
For `COc1cc2c(cc1OC)[C@@H](c1ccccc1)CN(C)CC2`, the max response was -3.02% (inactive).
With `CCCOc1cc(N)ccc1C(=O)OCCN(CC)CC` the max response was -11.4% (inactive).
For `CC(C)(C)c1ccc2c(S(=O)(=O)O)c(C(C)(C)C)ccc2c1`, the max response was 3.96% (inactive).
With `CCc1ccc(S(=O)(=O)O)cc1` the max response was 6.98% (inactive).
`Cc1cc(O)c2c(c1)O[C@@]1(C)CC[C@H]3C(C)(C)CCCC34CO[C@@H]2[C@H]41` (some centres not stated) was tested, and the max response was -3.47% (inactive).
For `CCCCCCCCCCCC(=O)OCC(O)CO` (configuration not stated), the max response was 4.65% (inactive).
For `CC(C)CCC[C@@H](C)[C@H]1CC[C@H]2[C@@H]3CC[C@@H]4C[C@H](O)CC[C@]4(C)[C@H]3CC[C@]12C`, the max response was -12.6% (inactive).
`CC/C(=C(/CC)c1ccc(OP(=O)(O)O)cc1)c1ccc(OP(=O)(O)O)cc1` was tested, and the max response was -7.92% (inactive).
With `CC(C)(C)C(=O)OCC(=O)[C@H]1CC[C@H]2[C@@H]3CCC4=CC(=O)CC[C@]4(C)[C@H]3CC[C@]12C` the max response was -9.73% (inactive).
For `CCN(CC)C(=O)[C@]1(c2ccccc2)C[C@@H]1CN`, the max response was 6.62% (inactive).
With `Cc1c(N)nc([C@H](CC(N)=O)NC[C@H](N)C(N)=O)nc1C(=O)N[C@H](C(=O)N[C@H](C)[C@@H](O)[C@H](C)C(=O)N[C@H](C(=O)NCCc1nc(-c2nc(C(=O)NCCCCN=C(N)N)cs2)cs1)[C@@H](C)O)[C@@H](O[C@@H]1O[C@@H](CO)[C@@H](O)[C@H](O)[C@@H]1O[C@H]1O[C@H](CO)[C@@H](O)[C@H](OC(N)=O)[C@@H]1O)c1cnc[nH]1` the max response was -6.52% (inactive) and -5.98% (inactive).
With `OC[C@H]1O[C@@H](O[C@H]2[C@H](O)[C@@H](O)[C@H](O)O[C@@H]2CO)[C@H](O)[C@@H](O)[C@@H]1O` the max response was 4.72% (inactive).
With `CC(=O)OCC1=C(C(=O)O)N2C(=O)[C@@H](NC(=O)Cc3ccccc3)[C@H]2SC1` the max response was -5.45% (inactive).
In the case of `CC(C)C[C@@H](NC(=O)[C@@H](O)[C@H](N)Cc1ccccc1)C(=O)O`, the max response is reported as 11% (inactive).
With `O=C(O)[C@H]1C(=CCO)O[C@H]2CC(=O)N12` the max response was 8.73% (inactive).
`NC(=O)CC[C@@H]1NC(=O)[C@H](Cc2ccccc2)NC(=O)[C@H](Cc2ccc(O)cc2)NC(=O)[C@@H](N)CSSC[C@@H](C(=O)N2CCC[C@H]2C(=O)N[C@@H](CCCN=C(N)N)C(=O)NCC(N)=O)NC(=O)[C@H](CC(N)=O)NC1=O` was tested, and the max response was 22.3% (inactive) and -14.9% (inactive).
`CN(C)C(=O)CCSC(SCCC(=O)O)c1cccc(/C=C/c2ccc3ccc(Cl)cc3n2)c1` (configuration not stated) was tested, and the max response was -15.2% (inactive).
With `C/C=C/C=C/C(=O)O` the max response was 5.4% (inactive).
`CC(C)(CO)[C@@H](O)C(=O)NCCC(=O)NCCSSCCNC(=O)CCNC(=O)[C@H](O)C(C)(C)CO` was tested, and the max response was -0.241% (inactive).
In the case of `O=C(Cc1cccs1)N[C@@H]1C(=O)N2C(C(=O)[O-])=C(C[n+]3ccccc3)CS[C@H]12`, the max response is reported as 6.88% (inactive).
For `CO[C@@H]1[C@H](OC(=O)/C=C/C=C/C=C/C=C/C(=O)O)CC[C@]2(CO2)[C@H]1[C@@]1(C)O[C@@H]1CC=C(C)C`, the max response was 2% (inactive).
For `CC(=C\c1ccccc1)/C=C1/SC(=S)N(CC(=O)O)C1=O`, the max response was 3.64% (inactive).
For `O=C(O)CCCC/C=C(\c1ccccc1)c1cccnc1`, the max response was -9.78% (inactive).
`CCCCCCCCCCCCOCCCN` was tested, and the max response was -4.56% (inactive).
`CCOC(=O)c1c[nH]c2cc(OCC(C)C)c(OCC(C)C)cc2c1=O` was tested, and the max response was 5.44% (inactive).
In the case of `CCOc1cc(-c2nccc3cc(OC)c(OC)cc23)cc(OCC)c1OCC`, the max response is reported as -26.3% (inactive).

Source: PubChem BioAssay (NCATS)
% is scaled to controls: 0 for no effect and ±100 for the full control effect.
